Measurements: PubChem BioAssay (Tox21)
Records with an inconclusive call do not appear. Active and inactive are the calls of the source. Unless noted, calls follow the shape of the full dose curve.

Assays:
[1] = Nuclear factor erythroid 2-related factor 2/antioxidant responsive element (Nrf2/ARE) small molecule agonists: qHTS cell viability counter screen in human keratinocytes (AID 1919968; active = well fitted curve in the direction sought with a large enough effect in the repeat runs; an effect the other way counts as inactive or inconclusive; also: nearly all actives have a fitted effect of over 55% in size)
Summary of the method: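 After a 5 h attachment period, ARE-reporter keratinocytes were dosed with compounds in DMSO and then cultured 23 h at 37 C. Cell viability came from CellTiter-Fluor signal read after a further 1 h.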

[2] = Nuclear factor erythroid 2-related factor 2/antioxidant responsive element (Nrf2/ARE) small molecule agonists: luciferase reporter gene qHTS assay in human keratinocytes (AID 1919969); also: nearly all actives have a fitted effect of over 35% in size
[3] = target: Gonadotropin-releasing hormone receptor (Homo sapiens) (UniProt P30968); assay: Human gonadotropin-releasing hormone receptor (GnRHR) small molecule agonists, calcium flux assay in GnRHR-HEK293 cells (AID 1920063); also: nearly all actives have a fitted effect of over 35% in size
Summary of the method: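 We seeded human GnRHR-expressing HEK293 cells for 18 hours, loaded them with calcium dye for an hour at 37 C, added test compounds, and recorded fluorescence intensity kinetically for three minutes.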

[4] = target: KiSS-1 receptor (Homo sapiens) (UniProt Q969F8); assay: Human kisspeptin (KISS1R) small molecule agonists, calcium flux assay in KISS1R-HEK293 cells (AID 1920064; active = well fitted curve in the direction sought with a large enough effect in the repeat runs; an effect the other way counts as inactive or inconclusive)
Summary of the method: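 Kinetic calcium assay, 1 s sampling over 3 min at Ex/Em 480/540, in HEK293 cells engineered with human KISS1R; compounds delivered in DMSO after 1 h dye loading.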

[5] = G protein-coupled receptor (GPCR) small molecule agonists, calcium flux assay: HEK293 wild type cell line counter screen (AID 1920065)
Summary of the method: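 Calcium-sensitive dye, loaded 1 h at 37 C into cells cultured 18 h, reports compound-evoked calcium release as fluorescence (Ex/Em 480/540), measured over 3 min. Agonist mode; 15-point titrations, triplicate.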

[6] = p53 small molecule agonists, cell-based qHTS assay with human liver microsomes (AID 1963577);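 also: p53 response element beta-lactamase reporter cells with liver microsomes plus NADPH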
Summary of the method: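 HLM-supplemented p53RE-bla reporter assay: 16 h compound exposure at 37 C, microsomes and NADPH each 0.5 mg/mL final, read by fluorescence intensity.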

[7] = p53 small molecule agonists, cell-based qHTS assay with human liver microsomes: qHTS cell viability counter screen (AID 1963579); also: nearly all actives have a fitted effect of over 45% in size
Summary of the method: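 Viability of p53RE-bla cells is measured as CellTiter-Glo luminescence following a 16 h, 37 C incubation with compound, liver microsomes from human donors and NADPH.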

[8] = p53 small molecule agonists, cell-based qHTS assay with rat liver microsomes: qHTS cell viability counter screen (AID 1963580); also: nearly all actives have a fitted effect of over 45% in size
Summary of the method: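 p53RE-bla HCT-116 cells (4,000/well) rested 5 h at 37 C, then given Tox21 compounds in DMSO with rat liver microsomes (0.5 mg/mL final) plus NADPH (0.5 mg/mL final) for 16 h at 37 C. Viability read by CellTiter-Glo luminescence after 30 min at room temperature.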

[9] = p53 small molecule agonists, cell-based qHTS assay: qHTS cell viability counter screen (AID 1963581); also: nearly all actives have a fitted effect of over 45% in size
Summary of the method: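 Following 5 h attachment, HCT-116 p53RE-bla cells took up compound for 16 h at 37 C; the reporter was read with B/G FRET substrate (2 h RT), and viability then via CellTiter-Glo ATP luminescence.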

[10] = p53 small molecule agonists, cell-based qHTS assay (AID 1963582; active = well fitted activation curve with a large enough effect in the signal ratio in the repeat runs, not every such curve was filed as active; the % refers to the signal ratio)
Summary of the method: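 In this cell-based concentration-response screen, a p53 response element drives beta-lactamase; cells received DMSO-borne compounds after 5 h culture and were incubated a further 16 h before FRET substrate development.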

[11] = target: 5-hydroxytryptamine receptor 2A (Homo sapiens) (UniProt P28223); assay: 5-hydroxytryptamine receptor 2A (HTR2A) small molecule antagonists, cell-based qHTS assay (AID 1963586); also: nearly all actives have a fitted effect of over 45% in size
Summary of the method: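 Antagonist-mode intracellular calcium assay: DOI (4 nM) added after 5 min compound pre-incubation at room temperature to dye-loaded HTR2A-CHO cells. Fluorescence followed for 3 min, sampled every second.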

[12] = target: 5-hydroxytryptamine receptor 2A (Homo sapiens) (UniProt P28223); assay: 5-hydroxytryptamine receptor 2A (HTR2A) small molecule agonists, cell-based qHTS assay (AID 1963587); also: nearly all actives have a fitted effect of over 30% in size
Summary of the method: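 HTR2A-CHO cells, plated 18 h at 37 C/5% CO2, dye-loaded 1 h at 37 C; compounds in DMSO added by pin tool (agonist mode). Intracellular calcium flux read as kinetic fluorescence on FDSS over 2 min at 1 s intervals.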

[13] = target: Muscarinic acetylcholine receptor M1 (Homo sapiens) (UniProt P11229); assay: Cholinergic receptor muscarinic 1 (CHRM1) small molecule antagonists, cell-based qHTS assay (AID 1963588); also: nearly all actives have a fitted effect of over 40% in size
Summary of the method: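 CHRM1-CHO calcium-flux assay, antagonist mode. Cells were seeded 18 h, dye-loaded 1 h at 37 C and given compound for 5 min at RT, then acetylcholine was added at 50nM. FDSS fluorescence was read 3 min; 15 concentrations, three runs.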

[14] = cAMP Responsive Elements (CRE) small molecule agonists, cell-based qHTS assay (AID 1963590)
Summary of the method: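 A CRE-responsive beta-lactamase reporter in HEK 293T cells was used. Treatment ran 3 h at 37 C; detection used LiveBLAzer B/G FRET substrate for 2 h at room temperature.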

[15] = cAMP Responsive Elements (CRE) small molecule antagonists, cell-based qHTS assay (AID 1963591; active = well fitted inhibition curve with a large enough effect in the signal ratio in the repeat runs, not every such curve was filed as active; the % refers to the signal ratio)
Summary of the method: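 HEK293T cells carrying a CRE-driven beta-lactamase reporter receive compound and NKH477 (0.25 uM final) for 3 h. Fluorescence from LiveBLAzer B/G FRET substrate is read after 2 h at room temperature.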

[16] = target: Beta-2 adrenergic receptor (Homo sapiens) (UniProt P07550); assay: Adrenergic beta2 receptor (ADRB2) small molecule antagonists, cell-based qHTS assay (AID 1963592); also: series mostly up to about 92 µM; nearly all actives have a fitted effect of over 50% in size
Summary of the method: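 Cells (CHO, stable ADRB2 overexpression) incubated 18-20hr at 37C; compounds added from DMSO; agonist mix (1nM isoproterenol, 100uM IBMX, 25uM Ro-20-1724) added; 0.5hr RT; d2-cAMP and anti-cAMP-cryptate added; 1hr RT; 665/615 nm read.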

[17] = target: Beta-2 adrenergic receptor (Homo sapiens) (UniProt P07550); assay: Adrenergic beta2 receptor (ADRB2) small molecule agonists, cell-based qHTS assay (AID 1963593);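 also: CHO cells stably overexpressing human ADRB2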
Summary of the method: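 CHO cells stably over-expressing ADRB2 were plated overnight at 37C, then dosed with compounds plus a stimulation mix containing 100uM IBMX and 25uM Ro-20-1724 for 0.5hr at room temperature. cAMP was measured by HTRF competition, 1hr.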

[18] = target: D(2) dopamine receptor (Homo sapiens) (UniProt P14416); assay: Dopamine D2 receptor (DRD2) small molecule agonists, cell-based qHTS assay (AID 1963594); also: nearly all actives have a fitted effect of over 35% in size
Summary of the method: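 HEK293 cells stably expressing DRD2 were cultured 24 h at 37 C, then given Ro20-1724 (0.1 mM final) and compounds for 10 min at room temperature. NKH477 (200nM) was then added for 30 min. cAMP was read by HTRF.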

[19] = target: D(2) dopamine receptor (Homo sapiens) (UniProt P14416); assay: Dopamine D2 receptor (DRD2) small molecule antagonists, cell-based qHTS assay (AID 1963595; active = well fitted inhibition curve with a large enough effect in the signal ratio in the repeat runs, with a control signal flat; the % refers to the signal ratio)
Summary of the method: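 Antagonism was scored as restored cAMP in HEK293-DRD2 cells. These cells were stimulated with 200 nM NKH477 and 12 nM quinpirole for 30 min at room temperature, in the presence of 0.1 mM Ro20-1724.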

[20] = target: Muscarinic acetylcholine receptor M1 (Homo sapiens) (UniProt P11229); assay: Cholinergic receptor muscarinic 1 (CHRM1) small molecule agonists, cell-based qHTS assay (AID 1963589); also: nearly all actives have a fitted effect of over 35% in size
Summary of the method: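 Measures agonist-induced intracellular calcium rise. Stable human CHRM1 CHO line, 1 h dye load at 37 C, compounds from DMSO, kinetic fluorescence read.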

Measured: Potency

D(2) dopamine receptor (Homo sapiens), sequence (P14416 whole entry, looked up): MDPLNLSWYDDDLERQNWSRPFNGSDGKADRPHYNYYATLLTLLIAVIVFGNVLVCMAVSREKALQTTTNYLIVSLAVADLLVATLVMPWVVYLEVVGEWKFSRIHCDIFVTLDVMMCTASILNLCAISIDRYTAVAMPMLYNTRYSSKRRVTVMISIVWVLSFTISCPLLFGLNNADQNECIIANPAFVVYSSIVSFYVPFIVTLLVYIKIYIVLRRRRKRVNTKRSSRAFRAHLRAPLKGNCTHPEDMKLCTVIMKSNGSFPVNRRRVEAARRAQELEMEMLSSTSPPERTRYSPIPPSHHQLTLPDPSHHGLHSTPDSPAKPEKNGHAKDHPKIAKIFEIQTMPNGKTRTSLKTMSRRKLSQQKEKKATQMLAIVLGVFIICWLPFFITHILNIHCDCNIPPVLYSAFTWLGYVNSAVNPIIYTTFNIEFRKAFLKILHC
5-hydroxytryptamine receptor 2A (Homo sapiens), sequence (P28223 whole entry, looked up): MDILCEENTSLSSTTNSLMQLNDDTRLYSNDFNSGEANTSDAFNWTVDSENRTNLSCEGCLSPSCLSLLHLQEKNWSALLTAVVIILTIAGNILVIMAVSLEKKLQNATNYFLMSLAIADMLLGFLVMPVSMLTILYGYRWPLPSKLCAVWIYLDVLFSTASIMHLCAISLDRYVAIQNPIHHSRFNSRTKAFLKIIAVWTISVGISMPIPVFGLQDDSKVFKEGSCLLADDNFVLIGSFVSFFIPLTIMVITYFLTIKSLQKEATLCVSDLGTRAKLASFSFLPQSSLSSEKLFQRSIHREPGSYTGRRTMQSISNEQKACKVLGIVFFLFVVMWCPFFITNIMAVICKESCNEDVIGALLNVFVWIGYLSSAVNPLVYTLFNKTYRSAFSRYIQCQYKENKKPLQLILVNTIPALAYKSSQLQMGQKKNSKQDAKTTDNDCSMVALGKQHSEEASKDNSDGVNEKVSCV
Beta-2 adrenergic receptor (Homo sapiens), sequence (P07550 whole entry, looked up): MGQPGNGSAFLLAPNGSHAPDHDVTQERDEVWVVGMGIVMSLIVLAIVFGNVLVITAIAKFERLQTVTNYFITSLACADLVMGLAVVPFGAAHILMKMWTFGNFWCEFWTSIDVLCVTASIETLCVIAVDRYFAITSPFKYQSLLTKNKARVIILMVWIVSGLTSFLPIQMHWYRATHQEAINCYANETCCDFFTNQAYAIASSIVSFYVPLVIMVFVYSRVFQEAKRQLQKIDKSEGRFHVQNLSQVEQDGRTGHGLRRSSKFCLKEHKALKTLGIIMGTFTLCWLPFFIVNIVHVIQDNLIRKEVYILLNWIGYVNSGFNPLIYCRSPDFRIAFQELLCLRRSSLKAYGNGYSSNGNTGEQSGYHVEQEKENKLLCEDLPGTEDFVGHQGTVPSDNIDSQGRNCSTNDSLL
Gonadotropin-releasing hormone receptor (Homo sapiens), sequence (P30968 whole entry, looked up): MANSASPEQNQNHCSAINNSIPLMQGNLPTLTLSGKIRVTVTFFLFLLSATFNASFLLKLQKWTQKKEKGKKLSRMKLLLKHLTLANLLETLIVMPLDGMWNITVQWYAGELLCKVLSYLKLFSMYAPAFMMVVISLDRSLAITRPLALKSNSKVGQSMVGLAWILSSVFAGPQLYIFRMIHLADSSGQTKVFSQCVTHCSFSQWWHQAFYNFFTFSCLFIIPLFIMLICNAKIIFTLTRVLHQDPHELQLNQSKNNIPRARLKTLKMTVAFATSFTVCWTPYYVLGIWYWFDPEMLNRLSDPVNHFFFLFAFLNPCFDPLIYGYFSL
KiSS-1 receptor (Homo sapiens), sequence (Q969F8 whole entry, looked up): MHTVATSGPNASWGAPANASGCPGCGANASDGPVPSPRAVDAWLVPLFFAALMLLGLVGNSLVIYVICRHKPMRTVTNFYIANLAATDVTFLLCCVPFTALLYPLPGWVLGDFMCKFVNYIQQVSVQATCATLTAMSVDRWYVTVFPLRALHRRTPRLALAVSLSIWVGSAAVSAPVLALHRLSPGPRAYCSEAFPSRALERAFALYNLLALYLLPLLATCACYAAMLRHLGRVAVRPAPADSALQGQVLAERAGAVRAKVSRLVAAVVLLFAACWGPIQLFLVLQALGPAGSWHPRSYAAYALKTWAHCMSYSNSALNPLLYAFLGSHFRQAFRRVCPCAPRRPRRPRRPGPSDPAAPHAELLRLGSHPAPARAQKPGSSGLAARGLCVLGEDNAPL
Muscarinic acetylcholine receptor M1 (Homo sapiens), sequence (P11229 whole entry, looked up): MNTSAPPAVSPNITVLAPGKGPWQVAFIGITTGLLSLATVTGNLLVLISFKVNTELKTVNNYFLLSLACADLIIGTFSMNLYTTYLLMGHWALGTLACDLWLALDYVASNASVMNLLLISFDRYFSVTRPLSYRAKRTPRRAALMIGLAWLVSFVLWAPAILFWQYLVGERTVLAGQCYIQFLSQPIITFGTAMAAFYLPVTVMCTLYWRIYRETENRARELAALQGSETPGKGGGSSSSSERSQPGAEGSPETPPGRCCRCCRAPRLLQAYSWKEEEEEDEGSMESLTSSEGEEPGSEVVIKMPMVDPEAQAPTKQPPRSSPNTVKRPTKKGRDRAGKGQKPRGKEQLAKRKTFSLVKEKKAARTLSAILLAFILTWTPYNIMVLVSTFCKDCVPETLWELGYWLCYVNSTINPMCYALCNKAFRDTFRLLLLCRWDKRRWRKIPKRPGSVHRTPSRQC

NC(=S)N/N=C/c1cccnc1
not listed: [20]
inactive: all other assays above

Cc1ccccc1N=O
not listed: [17]
inactive: all other assays above

CC1(C)CO[C@@H](CC(=O)O)CN1
inactive: all assays above

COc1cc(C(=S)N2CCOCC2)ccc1O
not listed: [18]
inactive: all other assays above

CSCCC=O
inactive: all assays above

NC(=O)NNC(N)=O
inactive: all assays above

NC(=O)c1cccc([N+](=O)[O-])c1
not listed: [14] | [17] | [20]
inactive: all other assays above

OCC1CCC(CO)CC1 (centres undefined)
inactive: all assays above

C[C@@H](O)[C@H]1C(=O)N2C(C(=O)O)=C([C@H]3CCCO3)S[C@H]12
inactive: all assays above

Cc1ccc(C(C)(C)O)cc1
not listed: [6] | [17]
inactive: all other assays above

CCCCCCCCCCCCC(=O)O
not listed: [7] | [20]
inactive: all other assays above

CSc1cnccn1
not listed: [6] | [17]
inactive: all other assays above

O=C(O)C(=O)Nc1cccc(-c2nn[nH]n2)c1
not listed: [7] | [9]
inactive: all other assays above

CC(=O)CC(C)(C)C1CCCCC1
not listed: [6] | [17]
inactive: all other assays above
